From PubChem BioAssay AID463190 (Sanford-Burnham Center for Chemical Genomics, 2010)
Out of some 330,000 compounds screened, about 7,300 (2.2%) were called active. Many of the other results were omitted from the sample, so actives are more common in it than they were. Values without a mark were called inactive.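 How the source made its calls: active means inhibition of at least 40%; inactive means the rest.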

test: growth inhibitors of tim10-1 mutant yeast, primary screen, luminescence, uHTS (AID 463190);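 further: mutant grown at 25 °C; 0% = DMSO wells with yeast and 100% = wells holding no yeast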; conditions: S. cerevisiae tim10-1 ts strain growth, BacTiter-Glo, 24 h; at 20 µM; active compounds read high

In the case of `O=C(/C(=C/c1cccc(Cl)c1)c1nc2ccccc2[nH]1)c1ccccc1`, the inhibition is reported as 43.5% (active).
With `N/C(=N\OC(=O)Cc1ccccc1[N+](=O)[O-])c1ccc(Br)cc1` the inhibition was 57% (active).
With `N/C(=N\OC(=O)CCc1ccccc1)c1ccc(Cl)cc1` the inhibition was 65.2% (active).
In the case of `COc1ccc(/C(N)=N/OC(=O)Cc2ccccc2)cc1`, the inhibition is reported as 46.5% (active).
For `COc1ccc(/C(N)=N/OC(=O)CCCc2ccccc2)cc1`, the inhibition was 45.1% (active).
In the case of `O=[N+]([O-])c1ccc(N/N=C2/CCCCC2c2ccccn2)c([N+](=O)[O-])c1` (stereo not given), the inhibition is reported as 42% (active).
For `CC(=NCc1ccc2c(c1)OCO2)C1=C(O)c2ccccc2C1=O`, the inhibition was 61.2% (active).
For `COc1cc(N=Cc2c(O)[nH]c3ccccc23)cc(OC)c1OC`, the inhibition was 44% (active).
For `O=[N+]([O-])c1ccc(C=Nc2ccc(Cl)cc2Cl)s1`, the inhibition was 77.7% (active).
For `CCSC1=C(C#N)C(=O)n2c1cc1c2CCCC1`, the inhibition was 58.8% (active).
For `CCc1nn(CCCC(=O)Nc2ccc(C)cc2C)c(=O)c2cc3occc3n12`, the inhibition was 41.6% (active).
For `CCOC(=O)C1Cn2c(nc3c(c2=O)C(C)(CC)Cc2ccccc2-3)S1` (stereo not given), the inhibition was 40.7% (active).
With `CNC(C)C#Cc1ccc2sc3cc(OC)c(OC)cc3c(=O)c2c1` (stereo not given) the inhibition was 43.4% (active).
For `COc1ccc(CCNc2cc(C)nc3c(-c4ccc(Cl)cc4)c(C)nn23)cc1OC`, the inhibition was 43.9% (active).
For `O=c1c(Cl)c(NCc2ccc(F)cc2Cl)cnn1C12CC3CC(CC(C3)C1)C2`, the inhibition was 43.1% (active).
With `O=C(Nc1ccc(Br)cn1)c1ccc([N+](=O)[O-])o1` the inhibition was 66.6% (active).
With `Cc1cccc(NC(=O)c2ccc([N+](=O)[O-])o2)c1` the inhibition was 58% (active).
In the case of `Cc1onc(NC(=O)c2ccc([N+](=O)[O-])o2)c1Br`, the inhibition is reported as 42.4% (active).

Going from `O=C(CCc1nc2ccccc2c(=O)[nH]1)OCC(=O)c1cccc(Cl)c1` to `O=C(Cc1nc2ccccc2[nH]c1=O)c1ccc(Cl)cc1`, the inhibition falls from 18.5% to 5.58%.

First: CCCN=C1N(C)C[C@@H]2[C@@H]3C(=O)N(Cc4ccccc4)C(=O)[C@@H]3[C@](C)(C(=O)OC)N12
Second: CCN1C(=NCCc2cccnc2)N[C@@H](c2ccccc2)C(C(=O)OC)=C1C
The inhibition of the first is higher: 0.857% for the first, 0.495% for the second.

First: O=C(COC(=O)c1cccc(Cl)c1)NC1CCCCCCC1
Second: O=C(CSc1nccn1-c1cccc(F)c1)NC1CCCC1
The inhibition of the first is higher: 8.83% for the first, -5.65% for the second.

Going from `Cc1cccc([C@H]2[C@@H]3C=CC[C@@H](C)[C@@H]3C(=O)N2Cc2ccccc2)c1` to `NC(=O)c1ccc(CN2CCC(Cc3ccccc3)CC2)cc1`, the inhibition falls from 33.1% to -11.2%.

Going from `Cn1cc(CN2CCCCC2c2ccccn2)c(-c2ccc3c(c2)OCCO3)n1` (stereo not given) to `Cc1ccnc(N2CCN(C(=O)CSc3nc4ccccc4nc3N3CCCCC3)CC2)c1`, the inhibition falls from 9.13% to 2.78%.

Compared with `CCOC(=O)C1CCN(C(=O)Cn2nc(C)c3c(C)n(-c4ccccc4)nc3c2=O)CC1`, `CCCCOc1ccc(C(=O)NCC(=O)OCC(=O)N2CCN(S(=O)(=O)c3ccc(C)cc3C)CC2)cc1` is lower in inhibition: 27.3% for the first, 15.7% for the second.

Compared with `O=C(NN1CCOCC1)c1cccc(F)c1`, `Cn1c(SCC(=O)Nc2ccc(N3CCOCC3)cc2)nnc1C(F)(F)F` is higher in inhibition: -9.56% for the first, -4.28% for the second.

Compared with `COc1c(C)c2c(c(O)c1C/C=C(\C)CCC(=O)O)C(=O)OC2`, `CCc1nn(CCCC(=O)Nc2ccc(C)c(C)c2)c(=O)c2cc3occc3n12` is higher in inhibition: 4.45% for the first, 33.6% for the second.

Compared with `COc1ccc(S(=O)(=O)NCCCc2ccccc2)cc1`, `O=C(COC(=O)c1ccc(F)cc1)NCCCc1ccccc1` is higher in inhibition: 19.3% for the first, 24.1% for the second.

First: COc1ccc(/C(N)=N/OC(=O)Oc2ccccc2)cc1
Second: N/C(=N\OC(=O)/C=C/c1ccccc1)c1ccc(Br)cc1
The inhibition of the first is lower: 5.03% for the first, 25.9% for the second.

Compared with `CCOC(=O)C(Cc1ccccc1)NC(=O)CCC(=O)c1ccc(OC)cc1` (stereo not given), `COc1ccc(CCC(=O)c2ccc(OC)cc2)cc1` is lower in inhibition: 23.1% for the first, 5.98% for the second.

Compared with `N/C(=N\OC(=O)CCc1ccccc1)c1cccnc1`, `O=C(CCc1ccccc1)NNC(=O)COc1ccc(Cl)cc1` is lower in inhibition: 21.7% for the first, 0.762% for the second.

Compared with `N/C(=N\OC(=O)N1c2ccccc2Sc2ccccc21)c1ccc(Br)cc1`, `O=C(CSc1ccc2nnc(-c3ccccc3)n2n1)N1CCCc2ccccc21` is lower in inhibition: 8.49% for the first, -0.717% for the second.

Going from `COc1ccc(NC(=O)c2sc(N3CCOCC3)nc2-c2ccccc2)c(OC)c1` to `COc1cccc(-n2c(=S)sc3c(=O)n(-c4ccccc4OC)c(SCC4OCCO4)nc32)c1`, the inhibition falls from 33.9% to 4.35%.

Compared with `CCOc1ccc2ccccc2c1/C=N/NC(=O)c1c(C)cc(C)[nH]c1=O`, `COc1cc(/C=N/NC(=O)Cc2ccccc2)cc(OC)c1OC` is lower in inhibition: 2.15% for the first, 2.14% for the second.

Going from `CCOC(=O)CN1CC23C=CC(O2)C(C(=O)Nc2ccc(F)cc2)C3C1=O` (stereo not given) to `CCOc1ccc2oc(C(=O)N(CC)CC(=O)Nc3ccc(NC(C)=O)cc3)c(C)c2c1`, the inhibition rises from 3.99% to 16.8%.

Compared with `COC(=O)[C@H](C(C)C)n1c(C)c(C(C)=O)c(C(C)=O)c1C`, `COCCN(C(=O)C(C)C)c1nnc(-c2ccc(C(C)(C)C)cc2)s1` is higher in inhibition: 0.67% for the first, 38.1% for the second.

Compared with `COc1ccc(CNC(=O)C(C)NCc2ccccc2Cl)cc1` (stereo not given), `COc1ccc(NC(=O)CN(C)C(=O)c2n[nH]c3ccccc23)cc1` is lower in inhibition: 21.6% for the first, 9.05% for the second.

Going from `COc1ccc(CNC(=O)COc2ccccc2C(=O)c2cnn(-c3ccccc3)c2)cc1OC` to `O=C(NNC(=S)NC(=O)c1cn(-c2ccccc2)nc1-c1ccccc1)c1ccncc1`, the inhibition rises from 4.14% to 13.6%.

First: C[n+]1ccccc1C1CCCC/C1=N\Nc1ccc([N+](=O)[O-])cc1[N+](=O)[O-] (stereo not given)
Second: O=C(Nc1ccccc1)O/N=C1\CCCCC1c1ccc([N+](=O)[O-])cc1[N+](=O)[O-] (stereo not given)
The inhibition of the first is higher: 28% for the first, 24.7% for the second.

Going from `O=C(C1CCCO1)N(c1ccc(F)cc1)C1C=CS(=O)(=O)C1` (stereo not given) to `O=C(c1cnc(Cl)c(Cl)c1)N1CCN(S(=O)(=O)c2ccc(F)cc2)CC1`, the inhibition falls from 5.92% to 3.46%.

First: CCCN(CCC)c1c([N+](=O)[O-])c(=O)oc2ccccc12
Second: CCC1(CC)Cc2ccccc2-c2nc(CCl)[nH]c(=O)c21
The inhibition of the first is lower: 11% for the first, 27.6% for the second.

Compared with `CCCC(NCC(=O)Nc1ccccc1C(=O)NC1CC1)c1ccccc1` (stereo not given), `O=C(CCCC(=O)N(CC(=O)NC1CCCC1)Cc1ccccc1Cl)Nc1ccccn1` is higher in inhibition: 11.8% for the first, 14.9% for the second.

First: CCc1ccc(NC(=O)NC(C)c2ccc3c(c2)OCO3)cc1 (stereo not given)
Second: O=C(Nc1cccc(O)c1)c1ccc(C(=O)c2ccccc2)o1
The inhibition of the first is lower: 2.45% for the first, 6.57% for the second.

Going from `CC(=NCc1ccco1)C1=C(O)c2ccccc2C1=O` to `CCC1(CC)Cc2ccccc2-c2nc3ccccc3c(=O)n21`, the inhibition falls from 34.3% to 16.4%.

Compared with `Cc1ccc(S(=O)(=O)N2CCN=C2SCc2c(F)cccc2Cl)cc1`, `O=S(=O)(Nc1ccc2[nH]ncc2c1)c1ccccc1Cl` is higher in inhibition: -8.21% for the first, 6% for the second.

Compared with `COc1ccc2[nH]c(C(=O)N/N=C/c3cc(OC)c(OC)c(OC)c3)cc2c1`, `COc1ccc(Cc2nnc(SCC(=O)Nc3ccc(C)c(C)c3)o2)cc1OC` is lower in inhibition: 20.1% for the first, 7.89% for the second.

Compared with `Cc1ccsc1-c1cc(C(=O)O)c2c(ccc3ccccc32)n1`, `O=c1oc(-c2ccccc2NS(=O)(=O)c2ccc(Cl)cc2)nc2ccccc12` is higher in inhibition: -20.7% for the first, 39.6% for the second.

Going from `O=c1nc(N/N=C/c2ccco2)cn[nH]1` to `CC(C)(C)c1cc(C(=O)N/N=C/c2ccc([N+](=O)[O-])s2)n[nH]1`, the inhibition rises from 17.8% to 32%.

Compared with `CC1CN(C(=O)c2ccc([N+](=O)[O-])s2)CC(C)O1` (stereo not given), `Cc1cccc(NC(=O)c2cc([N+](=O)[O-])ccc2N2CCN(C)CC2)c1` is lower in inhibition: 17.2% for the first, 10% for the second.

First: O=C1CCc2cc(S(=O)(=O)Nc3ccc(C(F)(F)F)cc3)cc3c2N1CC3
Second: COCc1cc(=O)[nH]c(-c2ccc(C(F)(F)F)cc2)n1
The inhibition of the first is higher: 4.21% for the first, -4.56% for the second.

First: CCSc1ncnc2c(C#N)c3n(c12)CCCCC3
Second: CCN(CC)S(=O)(=O)c1ccc(N2CCCC2)c(NC(=O)c2ccc([N+](=O)[O-])o2)c1
The inhibition of the first is lower: -13.6% for the first, 31.3% for the second.

First: CC(Sc1nn(-c2ccc(Cl)cc2)c(=S)s1)C(=O)NCC1CCCO1 (stereo not given)
Second: Cc1onc(C(=O)NCc2ccc(F)cc2)c1[N+](=O)[O-]
The inhibition of the first is higher: 25.6% for the first, 5.1% for the second.

Compared with `Cc1nc([N+](=O)[O-])nn1C12CC3CC(CC(Br)(C3)C1)C2`, `O=C(O)CC12CC3CC(C1)CC(n1ncc(NCc4ccc(F)cc4)c(Cl)c1=O)(C3)C2` is lower in inhibition: 27% for the first, 0.72% for the second.

Going from `CCc1nn(CCCC(=O)NCc2ccc(C)cc2)c(=O)c2cc3occc3n12` to `CCOc1cc2[nH]c(=S)n(Cc3ccc(C(=O)N4CCN(C)CC4)cc3)c(=O)c2cc1OCC`, the inhibition falls from 31.1% to 4.68%.

Going from `COC(=O)c1cccc(N(C(=O)c2ccco2)C(C(=O)NC2CCCC2)c2ccco2)c1` (stereo not given) to `Cc1ccc(S(=O)(=O)NCC(=O)NNC(=O)c2ccc(Br)cc2)cc1C`, the inhibition rises from 3.43% to 6.99%.

Going from `Cn1c(=O)c2c(ncn2CC(COCc2ccccc2Cl)OCc2ccccc2Cl)n(C)c1=O` (stereo not given) to `CCOc1ccc(NC(=O)c2ccc(NC(=O)CN3C(=O)C(=O)N(CC(C)C)C3=O)cc2)cc1`, the inhibition falls from 19.9% to 2.57%.

First: Cc1ccc(C(=O)COC(=O)CCN2C(=O)C3C4CC(C(Br)C4Br)C3C2=O)cc1 (stereo not given)
Second: N/C(=N\OC(=O)CCn1cccc(C(F)(F)F)c1=O)c1ccc(OC(F)(F)F)cc1
The inhibition of the first is higher: 7.92% for the first, -0.346% for the second.

Going from `COc1ccc(CCNc2nc(C)cc(C)n2)cc1OC` to `COc1ccc(CCNc2nc3ccc(C)cc3n3cnnc23)cc1OC`, the inhibition rises from -4.02% to 2.87%.

Going from `O=C(CN1CCN(Cc2ccc(F)cc2Cl)C1=O)NCc1cccs1` to `O=C(Nc1ccc(Br)cn1)c1ccc([N+](=O)[O-])cc1Cl`, the inhibition falls from 12.6% to 7.02%.

First: COC(=O)/C(C#N)=C/c1occc1C
Second: CN1C(=O)c2ccc(C(=O)Nc3ccc(Br)cn3)cc2C1=O
The inhibition of the first is lower: -13.8% for the first, 6.17% for the second.
